Screens (PubChem BioAssay)
This is a sample that favours compounds with a hit; in the whole collection about 3.5% have one here.
Mcl-1 Bim block – disrupts Bim peptide binding to human Mcl-1; Q07820; Bead-based flow cytometry, Bim peptide-Mcl-1 binding; inhibition, % at 10 µM; 190,000 tested, 0.1% active; AID 1009; in the data active means inhibition above about 40%;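 further: 0% = no compound tracer wells and 100% = peptide blocker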
Hck Nef HTS – human Hck-Nef kinase inhibition; P08631; 220,000 tested, 0.68% active; Recombinant Hck-YEEI plus Nef, Z-Lyte FRET kinase assay; inhibition, % at 20 µM; AID 463187;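 active means Hck-Nef kinase inhibition above about 50%, limit read from the data; inactive means inhibition below that limit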;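 further: 0% = DMSO with Hck plus Nef and 100% = Hck alone without Nef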
Mcl1-Bid inh – disrupts binding of human Mcl-1 to Bid peptide. inhibition, % at 21.7 µM. 220,000 tested, 0.97% active. Q07820. TR-FRET Mcl-1/Bid-Dy647 peptide binding, 1536-well;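 active means compounds that cut the binding signal by more than half at the single screening dose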;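 further: His-tagged Mcl-1 with europium anti-His antibody binding Bid BH3 peptide; 0% = Mcl-1 plus peptide wells and 100% = peptide-only wells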
Mcl1 Noxa PPI – Mcl-1/Noxa interaction inhibition; Q07820; TR-FRET Mcl-1/Noxa peptide binding, 2 h; inhibition, % at 21.7 µM; 220,000 tested, 1.5% active;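 active means compounds that cut the protein-peptide binding signal by more than 50% relative to plate controls in a single-dose test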;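 further: His-tagged Mcl-1 with rhodamine Noxa BH3 peptide and terbium anti-His antibody; 0% = Mcl-1 plus Noxa peptide wells and 100% = peptide-only wells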
eIF4E-4G inh – eIF4E/eIF4G interaction inhibition in translation initiation | 220,000 tested, 0.37% active | AID 782 | P63073+Q04637 | inhibition, % at 21.7 µM | TR-FRET eIF4E-eIF4GI(517-606) binding, 2 h;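 active means inhibition above about 30%, limit read from the data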;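 further: 0% = full FRET control wells and 100% = background wells lacking eIF4GI fragment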
Target sequence (P63073 whole entry, looked up, the tested form may be a part): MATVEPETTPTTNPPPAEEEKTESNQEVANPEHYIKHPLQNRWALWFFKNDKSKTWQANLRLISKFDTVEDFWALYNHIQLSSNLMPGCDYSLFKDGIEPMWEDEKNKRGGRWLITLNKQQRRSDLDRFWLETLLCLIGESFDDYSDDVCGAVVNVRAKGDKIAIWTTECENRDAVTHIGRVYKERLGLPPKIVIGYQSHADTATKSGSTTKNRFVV
Target sequence (Q04637 whole entry, looked up, the tested form may be a part): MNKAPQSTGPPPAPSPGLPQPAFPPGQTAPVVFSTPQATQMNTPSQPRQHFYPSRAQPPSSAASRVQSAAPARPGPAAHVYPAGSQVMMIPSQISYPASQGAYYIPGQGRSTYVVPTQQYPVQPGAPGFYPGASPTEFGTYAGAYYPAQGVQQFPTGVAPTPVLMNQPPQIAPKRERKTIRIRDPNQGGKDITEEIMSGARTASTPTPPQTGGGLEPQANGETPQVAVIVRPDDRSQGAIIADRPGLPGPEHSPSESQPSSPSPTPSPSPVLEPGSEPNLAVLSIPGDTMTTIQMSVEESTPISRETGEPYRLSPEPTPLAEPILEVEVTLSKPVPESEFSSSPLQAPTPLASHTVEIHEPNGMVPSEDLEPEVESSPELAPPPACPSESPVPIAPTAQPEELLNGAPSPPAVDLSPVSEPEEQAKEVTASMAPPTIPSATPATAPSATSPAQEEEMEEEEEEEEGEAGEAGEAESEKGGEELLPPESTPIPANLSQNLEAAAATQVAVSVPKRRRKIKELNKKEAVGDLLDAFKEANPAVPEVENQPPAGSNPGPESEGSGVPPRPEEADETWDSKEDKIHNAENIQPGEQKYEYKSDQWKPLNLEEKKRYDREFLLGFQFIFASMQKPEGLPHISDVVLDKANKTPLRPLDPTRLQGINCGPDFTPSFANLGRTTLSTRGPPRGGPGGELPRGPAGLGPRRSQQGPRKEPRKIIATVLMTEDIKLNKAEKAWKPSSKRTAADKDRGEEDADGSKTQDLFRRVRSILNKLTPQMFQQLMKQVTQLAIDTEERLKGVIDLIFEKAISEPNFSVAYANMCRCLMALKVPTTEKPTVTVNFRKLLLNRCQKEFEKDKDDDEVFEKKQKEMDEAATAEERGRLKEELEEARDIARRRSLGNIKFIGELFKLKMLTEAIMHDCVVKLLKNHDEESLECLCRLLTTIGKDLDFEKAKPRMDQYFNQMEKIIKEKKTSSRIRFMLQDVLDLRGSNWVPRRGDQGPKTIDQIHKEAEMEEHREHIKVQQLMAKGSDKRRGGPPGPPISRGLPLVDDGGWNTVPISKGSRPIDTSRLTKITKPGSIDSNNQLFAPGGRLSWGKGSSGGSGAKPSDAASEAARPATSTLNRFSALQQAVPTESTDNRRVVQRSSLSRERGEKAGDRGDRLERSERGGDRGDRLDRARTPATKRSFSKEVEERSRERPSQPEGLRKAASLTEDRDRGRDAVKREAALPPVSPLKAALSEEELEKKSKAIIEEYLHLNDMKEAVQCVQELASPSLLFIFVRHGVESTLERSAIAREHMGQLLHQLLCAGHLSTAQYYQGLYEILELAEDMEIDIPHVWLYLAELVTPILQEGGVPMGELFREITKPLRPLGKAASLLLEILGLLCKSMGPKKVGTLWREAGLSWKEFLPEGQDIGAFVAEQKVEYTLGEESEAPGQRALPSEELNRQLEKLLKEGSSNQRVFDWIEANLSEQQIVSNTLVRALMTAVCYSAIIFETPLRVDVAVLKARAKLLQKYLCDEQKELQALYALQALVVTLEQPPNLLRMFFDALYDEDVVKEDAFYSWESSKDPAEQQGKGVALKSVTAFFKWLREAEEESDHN
14-3-3 Bad inh – disrupts binding of bovine 14-3-3 zeta to phospho-Bad peptide; P63103; TR-FRET 14-3-3zeta/Dy647-pBad peptide displacement, 1 h; inhibition, % at 21.7 µM; 220,000 tested, 0.71% active; AID 781;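 active means inhibition above about 70%, limit read from the data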;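 further: 0% = full 14-3-3 plus peptide FRET controls and 100% = background without 14-3-3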
Starred values were filed as active, the others as inactive; . = no result shown; [ ] = dose if it differs, or a comment.

SMILES	Mcl-1 Bim block	Hck Nef HTS	Mcl1-Bid inh	Mcl1 Noxa PPI	eIF4E-4G inh	14-3-3 Bad inh
NC(=O)NC(CC(=O)NCCc1ccc(S(N)(=O)=O)cc1)c1ccccc1Cl (stereo unspecified)	.	12	-13	-1	-3	-3
CCOc1ccc(NC(=O)C2Cc3ccccc3CN2S(=O)(=O)CC)cc1 (stereo unspecified)	1	27	-24	4	-2	-19
CCOc1c(CNc2nnnn2C)cccc1OC	-2	-13	-31	-7	2	-8
CCOc1cc(/C=C(\C#N)c2[nH]nc(N)c2C#N)ccc1O	16	12	-56	78*	-7	-14
CN(C)c1ccc(-c2nnc(-c3ccc(S(=O)(=O)C(F)F)cc3)o2)cc1	1	-1	73*	27	-32	15
O=C(NC(=S)Nc1ccc2oc(-c3cccnc3)nc2c1)c1cccc(Cl)c1	2	1	35	8	-5	81*
COc1ccc(C(=O)Oc2ccc(=O)n(-c3ccccc3)n2)cc1	0	-3	-29	-8	6	72*
c1coc(-c2ccnc3nc(-n4cccc4)nn23)c1	-4	28	8	62*	6	-2
CNc1sc(C(=O)c2ccc(F)cc2)c(N)c1-c1nc2ccccc2s1	-1	-16	-51	92*	-4	10
Cc1ccccc1NC(=O)C1c2ccccc2Oc2ccccc21	-4	3	-8	14	-1	0
COc1ccc(CN2CCN(C3CCOCC3)CC2CCO)c(C)c1C (stereo unspecified)	-1	-9	-43	-3	0	-4
COc1ccc(NC(=O)C(CC(=O)O)C(C)c2ccccc2)cc1 (stereo unspecified)	-3	20	-23	-5	-2	-4
C[C@@H]1CC[C@H](O)/C=C/C(=O)O[C@H](C)CC[C@H](O)/C=C/C(=O)O1	.	38	-43	-9	-16	-2
O=C(CSc1ncnc2scc(-c3ccccc3)c12)N1CCN(Cc2ccc3c(c2)OCO3)CC1	-4	7	-38	61*	2	-15
C#CCCOC(=O)N1C2=NC(C(=O)OC)=C(C(=O)OC)[C@@H]3N(CC=C)c4ccccc4[C@]23C[C@H]1C(=O)OC	.	21	-55	-7	0	-3
C=C(C)CNC(=O)CCc1nnc(Cc2cccc(C(F)(F)F)c2)o1	0	25	-18	14	1	-12
COc1ccc(Cl)cc1S(=O)(=O)n1nnc2ccccc21	3	0	-6	22	12	46
CC(C)C(C(=O)O)N1C(=O)/C(=C/c2cccn2C)SC1=S (stereo unspecified)	-1	3	-28	39	13	2
Cc1[nH]c2c(C)cccc2c1CN1CCC(CO)(Cc2ccccc2)CC1	.	-1	-22	6	-12	4
N=c1c[n+](N2CCOCC2)[n-]o1	0	-2	56*	7	12	6
COc1ccc(/C=N/n2c(N)nc3ccccc32)cc1OC	-5	4	-32	23	1	-9
O=C(/C=C/c1ccc(Br)cc1)c1ccc(NC(=O)c2ccco2)cc1	-47	18	-24	-16	1	77*[fluorescence artefact?]
CCCNC(=O)CCCCn1c(=S)[nH]c2c([nH]c3ccc(OC)cc32)c1=O	-4	31	-30	11	-1	-2
CSC1=NSC2=NC(=O)/C(=C/c3coc4ccc(O)cc4c3=O)C(=N)N12	6	35	-52	62*	14	32
O=C(c1ccco1)N1CCN(C(=O)c2cc(-c3ccccn3)nc3ccc(Cl)cc23)CC1	0	2	-6	64*	0	-8
SMILES	Mcl-1 Bim block	Hck Nef HTS	Mcl1-Bid inh	Mcl1 Noxa PPI	eIF4E-4G inh	14-3-3 Bad inh
CCOc1ccc(NC(=O)c2cc(Cl)nc3ccccc23)cc1	.	11	-26	-17	7	-6
COc1cc(OC)cc(C(=O)N2CCN(Cc3ccccc3C(F)(F)F)CC2)c1	-2	1	67*	39	3	42
Cc1cccc(/C=N\Nc2cn[nH]c(=O)c2Cl)c1	1	46	-16	-1	1	22
C/C(=N\NC(=O)c1ccccn1)c1ccc(Cl)cc1	.	23	-56	0	-2	-6
O=C(O)c1ccc(/C=N/N2CCN(Cc3cccc4ccccc34)CC2)cc1	1	7	-26	4	1	94*
COC(=O)c1ccc(COc2ccc(/C=N/Nc3nc(C)cc(=O)[nH]3)cc2)cc1	.	32	15	55*	-15	45
